In the library only some 3.3% were active in any assay of this set; here they are far more common.
IMPase cell inh – qHTS Assay for Identifying the Cell-Membrane Permeable IMPase Inhibitors. CHO-M1 cells, IP1 accumulation, HTRF TR-FRET ratio. AID 901, 2007. Inositol monophosphatase 1 (Rattus norvegicus), P97697. 120,000 tested, under 10 active. inhibition (IP1 accumulation), % at 46.1 µM; active = well fitted curve in the direction sought with a large enough effect in the signal ratio, not every such curve was filed as active; inconclusive = small, poorly fitted or top-dose-only effect, or a change in a side signal; inactive = no such curve, though single readings can be large or run the other way; the % refers to the signal ratio;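 also: cells stimulated with carbachol in lithium chloride buffer; plate controls were DMSO basal wells for no effect and reference inhibitor wells for full effect; higher means more IMPase inhibition seen as more IP1 and lower FRET ratio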
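Seeded CHO-M1 cells were dosed with compound at up to 46 uM, stimulated with carbachol for 30 min, then lysed in IP-One detection reagents. Higher IP1 lowers the TR-FRET signal.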
HTT cytoprotect – qHTS Multiplex Assay to Identify Dual Action Probes in a Cell Model of Huntington: Cytoprotection (ATP). AID 1471, 2008. PC12 HTT-Q103 induced, cytoprotection, ATP luminescence, 40 h. 230,000 compounds, 0.14% hits. Potency, µM (doses to about 56.4 µM), without a hit: cytoprotection (ATP increase), hits mostly activators; also: potency is read from the fitted curve at half-maximal effect; % of control where 0% means no effect; nearly all actives have a fitted effect of over 45% in size
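Quantitative HTS on tebufenozide-induced (100 nM) PC12 cells expressing HTTQ103 exon 1–GFP; compounds tested as a concentration series; survival measured via cellular ATP.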
PNC inhibitor – High Content Assay for Compounds that inhibit the Assembly of the Perinucleolar Compartment. PC3M PTB-GFP, PNC prevalence imaging, 16 h; active compounds read low. activity change (PNC), negative = inhibition, % at 10 µM. 140,000 compounds, 3.1% hits;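 active = readout at or below -70, meaning at least 70% loss of cells showing the perinucleolar compartment, a nuclear body marking cancer cells; inconclusive = readout between -30 and a set limit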;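 also: plate controls were DMSO wells for no effect and camptothecin positive control wells for full effect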
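PC3M cells stably expressing PTB-GFP, 750–1000 cells/well, treated 16 h at 37 °C with compound (23 nl of library stock), in duplicate. After paraformaldehyde fixation and Hoechst stain, imaged at 20x; PNC prevalence scored by image analysis.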
HttQ103 aggreg – qHTS Multiplex Assay to Identify Dual Action Probes in a Cell Model of Huntington: Aggregate Formation (GFP); 220,000 compounds, 1.1% hits; Potency, µM (highest dose often 46.1 µM), without a hit: at the top dose activity change, negative = inhibition, usual class: inhibitors; PC12 HttQ103-GFP aggregates, Acumen cytometry, 40 h; also: potency is read from the fitted curve at half-maximal effect; % is scaled to controls: 0 for no effect and ±100 for the full control effect; nearly all actives have a fitted effect of over 60% in size
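PC12/HTTQ103-GFP, ecdysone-inducible; teb 100 nM; cpd qHTS titration; GFP aggregates read on laser cytometer, Ex 488/Em 500-530 nm.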
NPSR antagonist – qHTS Assay for Antagonists of the Neuropeptide S Receptor: cAMP Signal Transduction. 220,000 compounds, 1% hits. Q6W5P4. AID 1461, 2008. Potency, µM (series often up to 38.3 µM), for the others: top-dose activity change, negative = inhibition, actives largely listed as inhibitors. CHO-NPSR cells, cAMP TR-FRET, antagonist mode; also: potency is read from the fitted curve at half-maximal effect; % is scaled to controls: 0 for no effect and ±100 for the full control effect; nearly all actives have a fitted effect of over 50% in size
ALOX12 inhib – qHTS Assay for Inhibitors of 12-hLO (12-human lipoxygenase). Potency, µM (titrated, usually from 57.1 µM), for inactives: at the highest dose activity change, negative = inhibition, actives largely listed as inhibitors. AID 1452, 2008. Polyunsaturated fatty acid lipoxygenase ALOX12 (Homo sapiens), P18054. purified 12-hLO, xylenol orange hydroperoxide absorbance. 150,000 compounds, 0.12% hits; also: potency is read from the fitted curve at half-maximal effect; % is scaled to controls: 0 for no effect and ±100 for the full control effect; nearly all actives have a fitted effect of over 55% in size
Target sequence (P18054 whole entry, looked up): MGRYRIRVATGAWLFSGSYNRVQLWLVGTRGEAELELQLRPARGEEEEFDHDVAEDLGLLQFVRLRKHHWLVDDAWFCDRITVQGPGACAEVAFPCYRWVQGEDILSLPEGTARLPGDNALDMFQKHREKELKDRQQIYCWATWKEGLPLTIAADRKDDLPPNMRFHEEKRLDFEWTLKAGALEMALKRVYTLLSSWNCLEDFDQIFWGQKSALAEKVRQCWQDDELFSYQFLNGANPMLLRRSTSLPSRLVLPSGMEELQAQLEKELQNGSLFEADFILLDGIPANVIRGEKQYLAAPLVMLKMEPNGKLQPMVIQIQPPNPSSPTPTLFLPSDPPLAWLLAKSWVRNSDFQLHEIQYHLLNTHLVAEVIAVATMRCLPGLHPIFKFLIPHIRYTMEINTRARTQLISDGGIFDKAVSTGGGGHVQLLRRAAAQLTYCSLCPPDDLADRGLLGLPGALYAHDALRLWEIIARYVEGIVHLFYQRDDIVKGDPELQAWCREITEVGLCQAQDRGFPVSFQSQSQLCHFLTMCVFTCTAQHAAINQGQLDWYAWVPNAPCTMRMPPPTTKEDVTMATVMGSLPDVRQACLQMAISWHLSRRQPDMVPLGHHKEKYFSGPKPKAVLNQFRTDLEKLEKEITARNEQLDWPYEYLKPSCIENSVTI
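Hydroperoxide formation by human 12-lipoxygenase from 40 uM arachidonic acid was followed colorimetrically via ferric-xylenol orange complex, using the 573/405 nm absorbance ratio. Enzyme concentration was 150 nM, with 30 min reaction at room temperature.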
The depositor's hits bear a star; ? = inconclusive; nt = not tested or not shown; [ ] = dose if it differs, or a comment. Unless noted, calls follow the shape of the dose curve; as a rule, active = well fitted curve in the direction sought with a large enough effect; inconclusive = small, poorly fitted or top-dose-only effect, or another doubt; inactive = no such curve, though single readings can be large; an effect the other way counts as inactive or inconclusive.

SMILES	IMPase cell inh	HTT cytoprotect	PNC inhibitor	HttQ103 aggreg	NPSR antagonist	ALOX12 inhib
CCCCCCn1c2c(c(=N)c3c1CCC3)CCC2	19.8	-16.9%[0.074 µM]	?	1.78µM*	2.1%[46.1 µM]	10.9%
COc1cccc(/C=N\n2c(C)nnc2C)c1OC	0.5	-24.7%	-26.1	-11.2%	-4.8%[46.1 µM]	-8.0%
COC(=O)C(OC(=O)c1ccc(OC)cc1)C(=O)OC	2.4	13.6%[10 µM]	-100.0*	9.9%	-13.1%[46.1 µM]	0.9%
COc1cc(OC)cc(C(=O)NCC(=O)OCC(=O)/C=C2/N(C)c3ccccc3C2(C)C)c1	nt	-36.9%	nt	-25.1%	0.0%	nt
O=C(CC(SCCO)c1ccc2c(c1)OCO2)c1cccs1 (stereo not drawn)	-3.4	0.1%	-112.0*	-6.9%	?	-10.9%
CCC1(C(=O)O)NC(c2cc(OC)ccc2O)C2C(=O)N(Cc3ccccc3)C(=O)C21 (stereo not drawn)	-1.1	-9.9%	33.9	9.3%	-1.6%[46.1 µM]	0.8%
COc1ccc(NC(=O)/C(Cl)=C(/Cl)S(=O)(=O)Cc2ccccc2)cn1	3.8	-87.2%[10 µM]	-20.7	?	5.01µM*	-15.6%
COc1cc(O)c(NC(C)=O)c2nonc12	19.2	-16.1%	-87.8*	-8.3%	-16.4%[46.1 µM]	-6.0%
N#CC1=C(N)Oc2c(ccc3cccnc23)C1c1cccnc1 (stereo not drawn)	6.7	-53.6%[10 µM]	-19.4	?	-4.4%	-6.0%
O=C(COc1ccc(Cl)cc1Cl)Nc1ccccc1NS(=O)(=O)c1cccs1	nt	-54.1%	nt	20.3%[9.22 µM]	-25.1%	nt
CCOC(=O)c1c(-c2cccs2)csc1NC(=O)CC(C)C	6.5	-18.1%	12.1	-10.3%	?	-1.0%
CC(C)(C)NC(=O)Cn1c(SCC(=O)NC2CCCCC2)nc2ccccc21	-1.0	20.9%	-100.0*	-2.0%	-15.4%[46.1 µM]	-0.5%
NNC(=O)c1ccc(OCc2nc3ccccc3[nH]2)cc1	nt	-12.1%[10 µM]	nt	nt	nt	-2.4%[11.4 µM]
CN(C)S(=O)(=O)c1cccc(NC(=O)COC(=O)c2cccc(S(=O)(=O)N3CCc4ccccc4C3)c2)c1	nt	-6.4%[10 µM]	-85.5*	16.6%	1.5%	-2.6%
Cc1ccc(-c2nnc(-n3nc(C)cc3C)c3ccccc23)cc1	-2.5	-9.4%[10 µM]	-9.1	-6.5%	-1.9%	-3.6%
O=C(C1CCN(S(=O)(=O)c2ccc(Cl)cc2)CC1)N1CCOCC1	5.8	-20.5%	?	21.2%	-24.8%[46.1 µM]	-0.2%
Cc1nc(N2CCC(C)CC2)c2c(C)c(C(=O)O)sc2n1	?	-15.0%[1.9 µM]	11.1	?	22.4%[46.1 µM]	-5.2%
CN1/C(=C\C(=O)COC(=O)Cn2nnc(-c3ccccc3)n2)C(C)(C)c2ccccc21	3.7	-7.6%	10.2	11.2µM*	-3.3%[46.1 µM]	-7.4%
Cn1c(Cn2c(=O)sc3ccccc32)nnc1SCC(=O)NCC1CCCO1 (stereo not drawn)	-8.2	12.9%[10 µM]	37.6	-14.1%	-0.4%[46.1 µM]	1.8%
CN=c1scc(-c2ccco2)n1/N=C/c1ccc(O)c(O)c1	nt	-237.2%	nt	8.91µM*	-6.2%	nt
Cc1nn(Cc2ccc(C(=O)n3cccn3)o2)c(C)c1Br	-5.8	0.0%[10 µM]	-10.5	1.9%	-7.6%[46.1 µM]	5.0%
CC(C)(C)NC(=O)NC(=O)COC(=O)c1nc(-c2ccccc2)n(-c2cccc(C(F)(F)F)c2)n1	nt	5.6%[10 µM]	-112.2*	15.1%	-38.5%	-2.8%
CC(=O)N1CCN(C(=O)COc2ccc(Br)cc2)CC1	-4.4	-18.0%	-81.3*	16.7%	7.8%[46.1 µM]	-0.8%
O=C(C1CCCO1)N1CCN(Cc2nc3ccccc3c(=O)[nH]2)CC1 (stereo not drawn)	-4.7	3.2%	-135.3*	1.8%	-4.1%[46.1 µM]	-0.9%
COC(=O)c1ccc(C(NC(=O)OCc2ccccc2)/C(F)=C/[C@@H](C)C(=O)NCc2cc(F)cc(F)c2)cc1 (stereo partly drawn)	nt	12.7%	nt	nt	nt	-0.9%
